Compounds with a hit are over-represented: about 1.4% of the library has one in this group of screens.
Cathepsin G inh – human cathepsin G inhibitors, primary screen, biochemical, pooled compound mixtures, AMC fluorescence | P08311 | purified enzyme, AMC-tetrapeptide fluorescence | inhibition, % at 5 µM (by protocol) | 62,000 compounds, 0.2% hits | AID 581, 2007;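 active = inhibition above 20% in each of the two mixture wells holding the compound; inactive = inhibition of 20% or less in either well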;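 also: 0% = enzyme control without mixture and 100% = blank lacking enzyme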
Target sequence (P08311 21-244 limits assumed): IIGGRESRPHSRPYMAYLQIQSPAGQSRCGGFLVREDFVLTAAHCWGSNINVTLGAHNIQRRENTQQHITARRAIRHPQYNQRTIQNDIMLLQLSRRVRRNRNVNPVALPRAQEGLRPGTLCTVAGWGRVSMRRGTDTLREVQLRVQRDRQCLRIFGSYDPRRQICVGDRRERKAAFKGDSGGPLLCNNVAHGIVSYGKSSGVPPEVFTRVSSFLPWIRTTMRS
FXIIa mix inh – human factor XIIa inhibitors, primary screen, biochemical, pooled compound mixtures, fluorogenic substrate | inhibition, % at 5 µM | 62,000 compounds, 0.2% hits | purified FXIIa | AID 684, 2007;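 also: 0% = enzyme without compound and 100% = no enzyme blank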
FXIa inh mix – FXIa protease inhibitors in compound pools, primary screen, biochemical, 10-compound mixtures. Coagulation factor XI (Homo sapiens), P03951. purified FXIa, fluorogenic substrate, pooled mixtures. inhibition, % at 5 µM. 62,000 compounds, 0.19% hits. AID 680, 2007;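 also: each value is inhibition by a whole ten-compound pool holding the compound; 0% = enzyme with no mixture and 100% = wells lacking enzyme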
HePTP inhibitor – inhibitors of human HePTP phosphatase, primary screen, biochemical, absorbance, leukemia target. Tyrosine-protein phosphatase non-receptor type 7 (Homo sapiens), P35236. recombinant HePTP phosphatase activity, OD absorbance. inhibition, % at 20 µM. 110,000 compounds, 0.64% hits. AID 521, 2006; in the data active = inhibition above about 50%;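 also: plate controls were vehicle for no effect and reference inhibitor for full effect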
Target sequence (P35236 whole entry, looked up): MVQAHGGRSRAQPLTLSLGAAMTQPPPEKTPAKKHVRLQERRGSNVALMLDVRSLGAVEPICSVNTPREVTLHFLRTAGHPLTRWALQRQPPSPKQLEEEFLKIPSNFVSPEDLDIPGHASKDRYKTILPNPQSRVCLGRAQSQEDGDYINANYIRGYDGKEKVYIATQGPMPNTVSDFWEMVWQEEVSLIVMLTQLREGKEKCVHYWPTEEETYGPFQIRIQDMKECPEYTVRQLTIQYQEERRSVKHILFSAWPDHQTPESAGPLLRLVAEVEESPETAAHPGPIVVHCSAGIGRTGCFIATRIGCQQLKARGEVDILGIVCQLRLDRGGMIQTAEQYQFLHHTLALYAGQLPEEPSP
PLAP act – PLAP enzyme activators, biochemical, luminescence, HTS; 96,000 compounds, 1.2% hits; purified PLAP enzyme, luminescent substrate read-out; active compounds read high; activation fold at 20 µM; AID 696, 2007; in the data active = activation fold above about 2
C1s inh – complement C1s protease inhibitors, primary screen, biochemical, 10-compound mixtures; Complement C1s subcomponent (Homo sapiens), P09871; purified C1s, fluorogenic AMC substrate, pooled mixtures; mean inhibition % of two 10-compound mixtures (active compounds read high), % at 5 µM (by protocol); 62,000 compounds, 0.16% hits;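 active = inhibition above 20% in each of the two 10-compound mixture wells holding the compound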;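 also: 0% = enzyme wells lacking compound mixture and 100% = no-enzyme blank wells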
Active calls of the source: *; . = no result shown. Rule as the data show it, unless noted: active = inhibition above about 20% (passing the limit was not always enough); inactive = the rest.

SMILES	Cathepsin G inh	FXIIa mix inh	FXIa inh mix	HePTP inhibitor	PLAP act	C1s inh
O=C1NC(=O)C(=Cc2ccc(Cl)c([N+](=O)[O-])c2)C(=O)N1	.	.	.	96*	.	.
COc1cc(C=C2C(=O)NC(=S)NC2=O)ccc1OCc1ccc(C(=O)O)cc1	.	.	.	-16	.	.
COc1ccc(NC(=O)CN(c2ccc(C)c(Cl)c2)S(C)(=O)=O)cc1OC	.	.	.	10	.	.
Brc1ccc2nc(CSc3ncn[nH]3)cn2c1	-2	5	6	6	2.8*	-5
COC(=O)c1c(C)oc2ccc(OC(=O)c3ccc(Br)cc3)cc12	.	.	.	104*	.	.
CS(=O)(=O)N(CC(=O)NCCc1ccccc1)c1cccc(C(F)(F)F)c1	.	.	.	-13	.	.
Cc1cccc(NC(=O)c2cc([N+](=O)[O-])ccc2Cl)c1Cl	.	.	.	-5	.	.
Cc1onc(-c2ccccc2Cl)c1C(=O)N1CCC(C(O)(c2ccccc2)c2ccccc2)CC1	.	.	.	-4	.	.
Cc1ccc(CS(=O)(=O)CCC(=O)NCCN2CCCC2)cc1	10	10	8	6	1.1	16
CCCCCOC(=O)C1=C(C)NC(=S)NC1c1ccccc1 (centres undefined)	.	.	.	63*	.	.
COc1cc(C2C(C#N)=C(N)Oc3n[nH]c(C)c32)ccc1OC(=O)c1ccccc1 (centres undefined)	.	.	.	.	1	.
C=CCn1c(CSc2nc3ccccc3s2)n[nH]c1=S	.	.	.	9	1.2	.
O=C1Nc2ccccc2/C1=N\N1CCN(c2ccccc2)CC1	.	.	.	-8	.	.
CCOC(=O)COc1cccc2nsnc12	.	.	.	-2	.	.
CCOc1ccc(-c2[nH]ncc2Oc2ccccc2OC)c(O)c1	8	9	2	8	.	10
CCn1c(SCC(=O)N2CCCC(C)C2)nnc1-c1ccc(S(=O)(=O)N2CCN(C)CC2)cc1 (centres undefined)	.	.	.	.	2*	.
Cc1ccc(-c2nnc(SCc3nc4ccccc4[nH]3)n2Cc2ccco2)cc1	.	.	.	.	1	.
CCCc1cc(=O)[nH]c(SCc2cc(C(=O)OC)c(C)o2)n1	-1	2	19	-4	1.4	0
O=C(O)c1cc2cc(OCc3ccccc3)c(OCc3ccccc3)cc2o1	.	.	.	-9	.	.
COc1cc(/C=C(/C#N)C(=O)Nc2cccc(Br)c2)cc([N+](=O)[O-])c1O	.	.	.	104*	.	.
Cc1ccc(NC(=S)NNC(=O)Cn2nc([N+](=O)[O-])cc2C)cc1	.	.	.	.	2*	.
Cc1ccc(C)n1-c1ccc(Cl)c(C(=O)NN)c1	.	.	.	1	.	.
CCN(Cc1nc2ccccc2c(=O)[nH]1)Cc1nc2cc(OC)c(OC)cc2c(=O)[nH]1	-15	1	-3	0	2.2*	-19
CN(CCc1ccccn1)c1ncnc2[nH]ncc12	-1	9	-4	-3	2.1*	16
CCOC(=O)c1[nH]c(=O)[nH]c1CN1CCc2ccccc2C1	.	.	.	7	.	.
SMILES	Cathepsin G inh	FXIIa mix inh	FXIa inh mix	HePTP inhibitor	PLAP act	C1s inh
CCOc1cc(/C=C2\SC(=S)NC2=O)ccc1OCc1c(C)no[n+]1[O-]	.	.	.	102*	.	.
O=C(c1sc2ccccc2c1Cl)N1CCC(Cc2ccccc2)CC1	.	.	.	8	.	.
O=C(Nc1sc2c(c1C(=O)Nc1ccccc1)CCC2)c1ccccc1Br	.	.	.	-6	.	.
COc1cc2c(cc1NC(=O)c1c(-c3c(Cl)cccc3Cl)noc1C)oc1ccccc12	.	.	.	6	.	.
Cc1cc([N+](=O)[O-])nn1CC(=O)NNC(=S)Nc1ccc(Cl)cc1	.	.	.	.	1.3	.
C/C(=C1/C(=O)N(c2nc3ccccc3s2)N=C1CSc1ccc(Cl)cc1)N1CCOCC1	.	.	.	-3	.	.
COc1cccc(NC(=O)CCP(C)(=O)O)c1	11	-14	6	4	1	63*
COC(=O)C1C(O)=C(C=NCC(C)N=CC2=C(O)C(C(=O)OC)C(C)(C)CC2=O)C(=O)CC1(C)C (centres undefined)	11	5	5	6	2.2*	11
CCOc1ccc(-c2nc(CSc3nnc(C)s3)cs2)cc1OC	.	.	.	.	2.1*	.
CCCc1nc(SCc2ccccc2Cl)n[nH]1	.	.	.	.	2.2*	.
Cc1cccc(Nc2ncnc3nc[nH]c23)c1C	0	-2	6	-8	.	-11
CCC1=NN2C(=N)/C(=C/c3ccc(-c4ccc(F)cc4)o3)C(=O)N=C2S1	.	.	.	-23	.	.
CN(C(=S)Nc1ccccc1)c1ccccc1	.	.	.	102*	.	.
O=C(c1noc2c1CCc1ccccc1-2)N1CCCc2ccccc21	39*	-20	9	6	0.9	-32
Cc1ccccc1N1C(=O)c2cccc3c(N4CCNCC4)ccc(c23)C1=O	.	.	.	-1	.	.
Cc1ccc(C(=O)Nc2nc3ccccc3n2C)cc1	.	.	.	-14	.	.
CC(C)c1ccc(N2C(=O)NC(=O)/C(=C/c3ccc(F)cc3)C2=O)cc1	.	.	.	-2	.	.
CC(C)(C)NCC(=O)Nc1ccc(S(N)(=O)=O)cc1	.	.	.	6	.	.
CCOC(=O)c1c(NC(N)=O)sc(C)c1C	15	7	29*	10	0.9	19
CCCCc1nc(SCC(=O)Nc2cc(C)on2)n[nH]1	8	-3	4	4	2.3*	9
CCCN(CCC)CCCNC(=O)C1c2cc(OC)c(OC)cc2C(=O)N(C)C1c1cccs1 (centres undefined)	.	.	.	.	2*	.
CCc1cccc(NC(=O)Cc2ccccc2)c1	.	.	.	102*	.	.
CCCCCc1c(C)nc(Nc2nc(C)c3cc(OC)ccc3n2)[nH]c1=O	-14	6	5	10	2*	16
Cc1ccc(N=C2NC(=O)/C(=C\c3cccc(Br)c3)S2)cc1C	.	.	.	-9	.	.
COc1ccc(/C=N/NC(=O)c2cccc([N+](=O)[O-])c2)cc1OC(=O)c1ccccc1	.	.	.	.	1.8	.
CCOc1ccc2cc(S(=O)(=O)n3nnc4ccccc43)ccc2c1	.	.	.	-13	.	.
O=C1/C(=C/c2ccc(-c3cccc([N+](=O)[O-])c3)o2)SC(=S)N1Cc1ccco1	.	.	.	27	.	.
O=C(N/N=C/c1ccc(OC(=O)c2ccc(Br)cc2)cc1)c1cccc([N+](=O)[O-])c1	.	.	.	52*	.	.
C=C(C)COc1ccc(-c2[nH]ncc2Oc2ccccc2OC)c(O)c1	-10	1	4	-7	2*	-19
Cc1ccc(C(=O)CCNc2cccc(Cl)c2)o1	.	.	.	-13	.	.
